Measured values from PubChem BioAssay (NCI).
The panel holds about 79,000 compounds, 15% with a hit somewhere; the sample as a whole holds those more often. Activity calls are given as the source filed them. Rule as the data show it: active = growth inhibition above about 70%; inactive = the rest.

Legend:
[1] = NCI Yeast Anticancer Drug Screen. Data for the wt1 strain (AID 149);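 also: 0% = growth of vehicle-treated wt1 cultures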; conditions: S. cerevisiae wt1 strain (SPY 50644) growth inhibition, stronger effect = higher value
Summary of the method: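 Compounds are added to wt1 yeast cultures. Growth is then measured. Inhibition is expressed relative to vehicle-treated controls.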

[2] = NCI Yeast Anticancer Drug Screen. Data for the rad50EPP+ strain (AID 151);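 also: 0% = growth of vehicle-treated control cultures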; conditions: S. cerevisiae rad50 mutant strain, stronger effect = higher value
Summary of the method: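 Measured: growth inhibition of rad50EPP+ yeast. Reference: vehicle-treated controls. Screen uses strains with defined genetic alterations in DNA damage repair or cell cycle control.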

[3] = NCI Yeast Anticancer Drug Screen. Data for the rad50 strain (AID 155);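 also: 0% = growth of vehicle-only cultures of the same strain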; conditions: S. cerevisiae rad50 strain growth inhibition, stronger effect = higher value
Summary of the method: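 Inhibition values express reduced yeast growth in compound-treated cultures relative to vehicle-treated controls.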

[4] = NCI Yeast Anticancer Drug Screen. Data for the mec2-1 strain (AID 157); conditions: S. cerevisiae mec2-1 strain, stronger effect = higher value
Summary of the method: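 Compounds were applied to mec2-1 yeast cells. Their growth was then compared with that of vehicle-treated cultures to give growth inhibition.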

[5] = NCI Yeast Anticancer Drug Screen. Data for the rad14 strain (AID 159);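 also: 0% = growth of vehicle-treated control cultures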; conditions: S. cerevisiae rad14 strain growth inhibition, stronger effect = higher value
Summary of the method: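 A mutant yeast strain defective in DNA damage repair is treated with compound; inhibition of its growth is scored against untreated, vehicle-exposed cultures.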

[6] = NCI Yeast Anticancer Drug Screen. Data for the sgs1 mgt1 strain (AID 161);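 also: 0% = growth of cultures given vehicle only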; conditions: S. cerevisiae sgs1 mgt1 strain, stronger effect = higher value
Summary of the method: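 This yeast growth screen uses a strain with defined DNA-repair lesions; compound-treated growth is compared with vehicle-treated growth.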

[7] = NCI Yeast Anticancer Drug Screen. Data for the CLN2oe strain (AID 163);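 also: 0% = growth of vehicle-only control cultures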; conditions: S. cerevisiae CLN2oe strain, stronger effect = higher value
Summary of the method: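 Cells of an engineered yeast line with disturbed cell-cycle regulation are treated with compound. Inhibition of growth is then calculated relative to the vehicle-treated reference.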

[8] = NCI Yeast Anticancer Drug Screen. Data for the cln2 rad14 strain (AID 165);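 also: 0% = growth equal to vehicle treated cultures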; conditions: S. cerevisiae cln2 rad14 strain, stronger effect = higher value
Summary of the method: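 Strain: cln2 rad14 yeast, altered in cell cycle control and DNA damage repair. Read-out: growth inhibition vs vehicle.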

[9] = NCI Yeast Anticancer Drug Screen. Data for the bub3 strain (AID 167); conditions: S. cerevisiae bub3 mutant strain, stronger effect = higher value
Summary of the method: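 Steps: expose the mutant yeast strain to compound; grow alongside vehicle-treated cultures; measure growth; express inhibition against the vehicle cultures.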

[10] = NCI Yeast Anticancer Drug Screen. Data for the wt2 strain (AID 169);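 also: 0% = growth of vehicle-treated yeast cultures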; conditions: S. cerevisiae wt2 strain growth inhibition, stronger effect = higher value
Summary of the method: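 Growth of compound-treated yeast is measured and expressed as inhibition relative to vehicle-only controls.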

[11] = NCI Yeast Anticancer Drug Screen. Data for the mlh1 strain (AID 171);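 also: 0% = growth of vehicle-treated control cultures of the same strain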; conditions: S. cerevisiae mlh1 strain growth inhibition, stronger effect = higher value
Summary of the method: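 Test agents were incubated with yeast bearing a defined DNA damage repair or cell cycle control alteration; values are growth inhibition normalised to vehicle-treated cultures.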

[12] = NCI Yeast Anticancer Drug Screen. Data for the sgs1 strain (AID 173);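 also: 0% = growth of vehicle-only control cultures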; conditions: S. cerevisiae sgs1 mutant, stronger effect = higher value
Summary of the method: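 Strain with an altered DNA repair or cell cycle pathway exposed to compound. Growth then measured. Value = inhibition versus vehicle control.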

[13] = NCI Yeast Anticancer Drug Screen. Data for the mlh1 rad18 strain (AID 175); conditions: S. cerevisiae mlh1 rad18 strain growth inhibition, stronger effect = higher value
Summary of the method: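 A repair-deficient yeast strain is exposed to test compound, and growth is scored relative to vehicle-treated controls.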

[14] = NCI Yeast Anticancer Drug Screen. Data for the rad18 strain (AID 177); conditions: S. cerevisiae rad18 mutant growth inhibition, stronger effect = higher value
Summary of the method: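 DNA-repair-defective yeast; compound treatment; growth inhibition scored against vehicle.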

[15] = NCI Yeast Anticancer Drug Screen. Data for the rad52 strain (AID 147);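 also: 0% = growth of vehicle-treated control cultures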; conditions: S. cerevisiae rad52 mutant growth inhibition, stronger effect = higher value
Summary of the method: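 Growth of repair-deficient yeast cells was compared between compound-treated and vehicle-treated cultures to give percent inhibition.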

[16] = NCI Yeast Anticancer Drug Screen. Data for the mgt1 strain (AID 153); conditions: S. cerevisiae mgt1 mutant growth inhibition, stronger effect = higher value
Summary of the method: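 Compounds were applied to mgt1 mutant yeast, and growth was then compared against vehicle-treated control cultures to give percent inhibition.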

[17] = at 5.0 µM (retest, dose inferred, filed as 0.5)
[18] = at 50.0 µM (retest, dose inferred, filed as 5.0)

Measured: growth inhibition

Cc1ccc(S(=O)(=O)N(C)c2ccc(Cl)cc2C2=NCCc3ccccc32)cc1
inactive: [1]; at 1.2 µM -2% | [1]; at 3.7 µM -19% | [1]; at 11.0 µM -12% | [1]; at 33.0 µM -6% | [2]; at 1.2 µM -8% | [2]; at 3.7 µM -9% | [2]; at 11.0 µM -14% | [2]; at 33.0 µM -9% | [2]; at 100.0 µM -8% | [3]; at 1.2 µM 0% | [3]; at 3.7 µM 5% | [3]; [17] 47% | [3]; at 11.0 µM 11% | [3]; at 33.0 µM 3% | [3]; [18] 56% | [4]; at 1.2 µM -7% | [4]; at 3.7 µM -26% | [4]; [17] 39% | [4]; at 11.0 µM -18% | [4]; at 33.0 µM -3% | [4]; [18] 61% | [5]; at 1.2 µM -23% | [5]; at 3.7 µM -40% | [5]; at 11.0 µM -28% | [5]; at 33.0 µM -15% | [6]; [17] 7% | [7]; at 1.2 µM 15% | [7]; at 3.7 µM 2% | [7]; at 11.0 µM 18% | [7]; at 33.0 µM 9% | [8]; [17] 51% | [9]; at 1.2 µM -16% | [9]; at 3.7 µM -9% | [9]; [17] 52% | [9]; at 11.0 µM 1% | [9]; at 33.0 µM 7% | [10]; at 1.2 µM -25% | [10]; at 3.7 µM -40% | [10]; at 11.0 µM -19% | [10]; at 33.0 µM 6% | [11]; at 1.2 µM -21% | [11]; at 3.7 µM -21% | [11]; at 11.0 µM -17% | [11]; at 33.0 µM 14% | [12]; at 1.2 µM -15% | [12]; at 3.7 µM -20% | [12]; at 11.0 µM -11% | [12]; at 33.0 µM 6% | [13]; [17] 45% | [13]; [18] 55% | [14]; at 1.2 µM -13% | [14]; at 3.7 µM -12% | [14]; at 11.0 µM -18% | [14]; at 33.0 µM -11%
active: [1]; at 100.0 µM 95% | [3]; at 50.0 µM 89% | [3]; at 100.0 µM 94% | [4]; at 50.0 µM 91.7% | [4]; at 100.0 µM 95% | [5]; at 100.0 µM 94% | [6]; [18] 94% | [6]; at 50.0 µM 93.1% | [7]; at 100.0 µM 96% | [8]; [18] 98% | [8]; at 50.0 µM 90% | [9]; [18] 95% | [9]; at 50.0 µM 91.6% | [9]; at 100.0 µM 95% | [10]; at 100.0 µM 94% | [11]; at 100.0 µM 96% | [12]; at 100.0 µM 93% | [13]; at 50.0 µM 90.4% | [14]; at 100.0 µM 94%

CCOC(=O)Nc1ccc2c(c1)Cc1ccccc1-2
inactive: [15]; at 1.2 µM -11% | [15]; at 3.7 µM -10% | [15]; at 11.0 µM -7% | [15]; at 33.0 µM -5% | [15]; at 100.0 µM -5% | [2]; at 1.2 µM -6% | [2]; at 3.7 µM -13% | [2]; at 11.0 µM 15% | [2]; at 33.0 µM 21% | [2]; at 100.0 µM 21% | [4]; at 1.2 µM -4% | [4]; at 3.7 µM -4% | [4]; [17] 1% | [4]; at 11.0 µM -6% | [4]; at 33.0 µM -5% | [4]; [18] 12% | [4]; at 50.0 µM -5.5% | [4]; at 100.0 µM -2% | [5]; at 1.2 µM 0% | [5]; at 3.7 µM -8% | [5]; at 11.0 µM 1% | [5]; at 33.0 µM 1% | [5]; at 100.0 µM 3% | [6]; [17] 4% | [6]; [18] 8% | [6]; at 50.0 µM 5.6% | [8]; [17] -8% | [8]; [18] -3% | [8]; at 50.0 µM -19% | [9]; at 1.2 µM 35% | [9]; at 3.7 µM 28% | [9]; [17] 49% | [9]; at 11.0 µM 21% | [9]; at 33.0 µM 21% | [9]; at 100.0 µM 26% | [10]; at 1.2 µM 5% | [10]; at 3.7 µM 9% | [10]; at 11.0 µM 14% | [10]; at 33.0 µM 19% | [10]; at 100.0 µM 14% | [11]; at 1.2 µM -14% | [11]; at 3.7 µM -8% | [11]; at 11.0 µM -7% | [11]; at 33.0 µM -7% | [11]; at 100.0 µM -5% | [12]; at 1.2 µM -18% | [12]; at 3.7 µM -12% | [12]; at 11.0 µM -4% | [12]; at 33.0 µM 3% | [12]; at 100.0 µM 0% | [13]; [17] -11% | [13]; [18] -25% | [13]; at 50.0 µM 16.4% | [14]; at 1.2 µM -11% | [14]; at 3.7 µM -7% | [14]; at 11.0 µM -4% | [14]; at 33.0 µM -6% | [14]; at 100.0 µM -10%
active: [9]; [18] 88% | [9]; at 50.0 µM 87.2%

C=C(C)[C@@H]1CCc2c(O)c(O)c(=O)cc(C)c2C1
active: [2]; at 100.0 µM 98% | [16]; at 33.0 µM 90% | [16]; at 100.0 µM 98% | [3]; at 33.0 µM 80% | [3]; [18] 97% | [3]; at 50.0 µM 91.6% | [3]; at 100.0 µM 98% | [4]; [18] 99% | [4]; at 50.0 µM 93% | [4]; at 100.0 µM 98% | [5]; at 33.0 µM 85% | [5]; at 100.0 µM 99% | [6]; [18] 99% | [6]; at 50.0 µM 92.8% | [7]; at 33.0 µM 90% | [7]; at 100.0 µM 99% | [8]; [18] 93% | [8]; at 50.0 µM 91.3% | [9]; at 33.0 µM 82% | [9]; [18] 96% | [9]; at 50.0 µM 92.2% | [9]; at 100.0 µM 98% | [10]; at 33.0 µM 91% | [10]; at 100.0 µM 97% | [11]; at 33.0 µM 85% | [11]; at 100.0 µM 99% | [12]; at 33.0 µM 81% | [12]; at 100.0 µM 98% | [13]; [18] 96% | [13]; at 50.0 µM 92.2% | [14]; at 33.0 µM 76% | [14]; at 100.0 µM 98%
inactive: [2]; at 1.2 µM -3% | [2]; at 3.7 µM 8% | [2]; at 11.0 µM 39% | [2]; at 33.0 µM 68% | [16]; at 1.2 µM 10% | [16]; at 3.7 µM 26% | [16]; at 11.0 µM 41% | [3]; at 1.2 µM -10% | [3]; at 3.7 µM 11% | [3]; [17] 41% | [3]; at 11.0 µM 37% | [4]; at 1.2 µM 2% | [4]; at 3.7 µM 22% | [4]; [17] 41% | [4]; at 11.0 µM 32% | [4]; at 33.0 µM 61% | [5]; at 1.2 µM -30% | [5]; at 3.7 µM -14% | [5]; at 11.0 µM 37% | [6]; [17] 46% | [7]; at 1.2 µM 2% | [7]; at 3.7 µM 20% | [7]; at 11.0 µM 33% | [8]; [17] 3% | [9]; at 1.2 µM 8% | [9]; at 3.7 µM 23% | [9]; [17] 52% | [9]; at 11.0 µM 43% | [10]; at 1.2 µM -69% | [10]; at 3.7 µM -31% | [10]; at 11.0 µM -27% | [11]; at 1.2 µM 25% | [11]; at 3.7 µM 36% | [11]; at 11.0 µM 55% | [12]; at 1.2 µM 1% | [12]; at 3.7 µM 24% | [12]; at 11.0 µM 50% | [13]; [17] 57% | [14]; at 1.2 µM 1% | [14]; at 3.7 µM 34% | [14]; at 11.0 µM 48%
